The results in this text go back to PubChem BioAssay AID434973 (Sanford-Burnham Center for Chemical Genomics, 2010).

About 4,900 (1.5%) of roughly 330,000 compounds were called active. The entries come from a sample that favours actives as a whole. Values without a mark were called inactive.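 How the source made its calls: active means inhibition above about 50% at the single test dose (limit read from the data); inactive means the rest.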

The target in the experiment is Sentrin-specific protease 7 (Homo sapiens) (UniProt Q9BQF6). The experiment in a line: blockers of human SENP7 peptidase activity – biochemical, luminescence, uHTS, primary screen (AID 434973).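 Further: plate controls were DMSO with enzyme for no effect and no enzyme buffer wells for full effect.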 The note with it: recombinant SENP7, Z-RLRGG-aminoluciferin luminescence, 40 min; at 5 µM; hits give high values.
Regarding `CCc1ccc(-c2cc(C(=O)NCc3ccco3)c3ccccc3n2)s1`, the inhibition was 6.27%. In the case of `O=C(N/N=C/c1ccc(Cl)c(Cl)c1)c1ccc2nc[nH]c2c1` it was -0.0621%.

In the case of `NC(=O)Cc1nc2scc(-c3ccc(Cl)cc3)c2c(=O)[nH]1`, the inhibition is -2.34%. Turning to `CC(C)(C)NC(=O)NCc1ccco1`, the inhibition was -4.67%. With `CCOC(=O)c1ccc(Nc2cc3ccccc3c(=O)[nH]2)cc1`, the inhibition was 84.1% (active). The result for `Cc1ccc(S(=O)(=O)NC[C@H]2O[C@@H](n3cnc4c(N)ncnc43)[C@H](O)[C@@H]2O)s1` reads 6.73%. For the molecule `COc1ccc([N+](=O)[O-])cc1N(CC(O)CN(CC(C)C)CC(C)C)S(=O)(=O)c1ccc(C)cc1` (stereo unspecified), the inhibition was 3.08%. The result for `O=C(Nc1ccccc1Cl)c1ccc2nsnc2c1` reads 50.7% (active); that for `Cc1ccc(S(=O)(=O)CCC(=O)Nc2nnc(CC(C)C)s2)cc1`, 10.9%.

Consider `CCCc1cc(=O)oc2c(C)c(OCC(=O)N3CCC(C(=O)O)CC3)ccc12`, for which the inhibition was -6.34%. In the case of `O=C(Nc1ccc(N2CCOCC2)cc1)c1cccc(S(=O)(=O)N2CCOCC2)c1`, the inhibition is 8.65%. Turning to `O=C(COC(=O)c1ccc(F)cc1)Nc1ccc2c(c1)OCO2`, the inhibition is -9.15%. In the case of `Cc1nc2nc(C)c(NS(=O)(=O)c3ccc(C(C)(C)C)cc3)c(=O)n2[nH]1` it was -0.191%; in that of `CCC1C/C(=C/c2cccs2)C(=O)/C(=C/c2cccs2)C1` (stereo unspecified), 1.12%; in that of `Cc1ccc(-c2ccc(/C=C(\C#N)C(N)=S)o2)c([N+](=O)[O-])c1`, 2.25%.

As to `CCCC(=O)N(CCN1CCOCC1)c1nc2ccc(OCC)cc2s1`, the inhibition was 28.1%. In the case of `N/C(=N\OC(=O)c1ccc([N+](=O)[O-])cc1)c1ccccn1` it was 94.8% (active); in that of `O=C(Nc1ccc(C2CC2(Cl)Cl)cc1)c1cccc([N+](=O)[O-])c1` (stereo unspecified), 54.2% (active).

As for `COc1cc(SC)ccc1C(=O)Nc1nc(C)cs1`, the inhibition is 101% (active).

As for `CCOC(=O)c1cnc2c(c(C)nn2CC)c1Cl`, the inhibition is -8.37%. As for `OC(c1nnc(-c2ccccc2)o1)c1cccs1` (stereo unspecified), the inhibition is 2.83%. In the case of `Cc1ccc(CNC(=O)C2CCCN2C(=O)NCc2ccccc2)cc1` (stereo unspecified) it was -3.49%; in that of `Cc1nn(C)c(C(=O)NNC(=S)NC2CCCCC2)c1Cl`, 15.8%.

As for `CN(c1ccccc1)S(=O)(=O)c1ccc(Cl)c(C(=O)OCC(=O)N2CCOCC2)c1`, the inhibition was 3.02%. With `CN(C)c1cccc(C(=O)N2CCC(n3nccc3NC(=O)C3CCOC3)CC2)c1` (stereo unspecified), the inhibition is 9.95%. Consider `COc1cc(NC(=O)c2cc([N+](=O)[O-])ccc2Br)ccc1NC(=O)c1ccco1`, for which the inhibition is -5.49%. The result for `O=C(Nc1ccc(NC(=O)c2ccco2)c(Cl)c1)c1cccc([N+](=O)[O-])c1` reads 52.1% (active); that for `COc1ccc(N2CCN(C(=O)c3cn(C)c4ccc(S(=O)(=O)N5CCOCC5)cc4c3=O)CC2)cc1`, 8.09%; that for `Cc1nnc(NC(=O)/C=C/c2ccco2)s1`, -7.44%.

In the case of `CC(=O)Nc1ccc(NC(=O)CSc2nnc(COc3ccccc3C)n2CC2CCCO2)cc1` (stereo unspecified), the inhibition was 5.76%. Turning to `Cc1ccsc1C(=O)OCC(=O)c1cc(C)n(CC2CCCO2)c1C` (stereo unspecified), the inhibition was 94.5% (active). Consider `CCc1nnc(NC(=O)c2c(O)c3c([nH]c2=O)CCCC3)s1`, for which the inhibition was -5.71%. The result for `COC(=O)c1oc2ccc(Br)cc2c1NC(C)=O` reads -6.53%; that for `CC(C)c1c(O)nc(SCCOc2ccc(Cl)cc2)[nH]c1=O`, 8.54%.

For `c1c2c(cc3sc(N4CCCCC4)nc13)OCCO2`, the inhibition is 97.8% (active). As to `COc1ccc(/C(C)=N\NC(=O)c2ccc(-c3ccccc3)cc2)c(F)c1`, the inhibition is 3.63%. On to `CCCCCCCCOC1OC(CO)C(O)C(O)C1NC(C)=O` (stereo unspecified), for which the inhibition was -1.17%. In the case of `COc1ccc(S(=O)(=O)n2nc(C)c(S(=O)(=O)N3CCOCC3)c2C)cc1` it was -1.04%. Turning to `CCC1C=C(c2ccccc2)C=CN=C1N(CC)CC` (stereo unspecified), the inhibition was 2.68%. The result for `CCOc1ccc(C(=O)Nc2cccc(SC)c2)cc1` reads 88.7% (active); that for `Cc1cc2oc(=O)cc(CN(C)Cc3ccc(OC(F)F)cc3)c2cc1Cl`, 5.95%; that for `CCOC(=O)N1CCC(NC(=O)c2cnn3ccccc23)CC1`, -0.379%. Turning to `COc1ccc(-c2cn3ccc(C)cc3n2)cc1`, the inhibition was 98.1% (active). In the case of `COc1ccc(OCC(=O)Nc2ccc(NC(=O)c3ccco3)c(C)c2)cc1` it was -4.14%; in that of `CC12CN(Cc3ccccc3)CC(C)(CN(Cc3ccccc3)C1)C2=NO`, -9.93%; in that of `CCCCc1cc(=O)oc2cc(C)cc(OCc3nn[nH]n3)c12`, 1.78%. The result for `N#CCCN(C(=O)COC(=O)c1ccc2c(c1)OCCO2)c1ccccc1` reads 3.84%. The result for `O=C(Nc1ccc(NC(=O)c2ccc3c(c2)OCO3)cc1)c1cccc(Cl)c1` reads 1.85%; that for `Cc1cc(C(=O)Nc2nnc(C3CC3)s2)c(C)s1`, 77% (active); that for `O=S(=O)(Nc1ccc2nc(N3CCOCC3)sc2c1)c1ccccc1`, -7.76%. For `Cc1ccnc(N2C(=O)c3ccc([N+](=O)[O-])cc3C2=O)c1`, the inhibition was -0.103%. As to `CCn1ccnc1CN(C)Cc1nc(-c2ccc3c(c2)OCO3)no1`, the inhibition is 3.04%.

For `Cc1cccc(C(=O)N[C@H](C(=O)NCc2cccs2)C(C)C)c1`, the inhibition is 2.96%. Consider `CCOc1ccc(S(=O)(=O)Nc2nc3cc(OC)ccc3s2)cc1`, for which the inhibition was 6.2%. The result for `COc1cccc(C(=O)Nc2nnc(S(=O)(=O)N(C)c3ccccc3)s2)c1` reads 2.47%; that for `Cc1c(Cl)cccc1NC(=O)Nc1ccc(C(=O)N2CCCC2)cc1`, 57% (active); that for `CSC1=N/C(=C\C=C\c2cccs2)C(=O)S1`, 43.7%. Consider `COC(=O)c1ccc(NCC(=O)N2CCCCCC2)cc1`, for which the inhibition is -4.94%.

Take `CC(OC(=O)c1ccc(Cl)cc1O)C(=O)NCCC1=CCCCC1` (stereo unspecified): the inhibition is -16.5%. The result for `O=C1c2ccccc2C(=O)N1CCC#Cc1ccc2cc(C3(O)CCCCC3)oc(=O)c2c1` reads 2.91%; that for `COc1ccc(-c2csc(NC(=O)COC(=O)Cc3ccc(Cl)cc3Cl)n2)cc1`, 4.91%.
